Laboratory results taken from PubChem BioAssay AID624297 (National Center for Advancing Translational Sciences (NCATS), 2012).
Among all 340,000 compounds or so, about 6,200 (1.8%) were called active. Entries that show only a call come without a potency. Roughly 10% stayed inconclusive and do not appear here. The sample as a whole holds a higher share of actives than the screen did. Unmarked numbers belong to inactive results. Calls come from the whole dose curve; as a rule, active = well fitted activation curve with a large enough effect; inconclusive = small, poorly fitted or top-dose-only effect; inactive = no such curve, though single readings can be large or run the other way.

Assay: A quantitative high throughput screen for small molecules that induce DNA re-replication in SW480 colon adenocarcinoma cells. Note: nearly all actives have a fitted effect of over 55% in size.
Conditions: Hoechst DNA content imaging, 48 h; series mostly up to 46.1 µM
Method in brief: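 Image-based read-out: total Hoechst fluorescence of nuclei (405 nm excitation, 500-530 nm emission), with hits raising the fraction of high-intensity nuclei. SW480 colon cells incubated 48 hr with compounds at 37 C.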
Potency is the fitted concentration of half-maximal effect.

| Structure (SMILES) | Potency | re-replication activation |
| --- | --- | --- |
| O=C(NCC1(N2CCCCC2)CCCCC1)c1cccc(S(=O)(=O)Nc2ccccc2Cl)c1 | inactive | – |
| CCc1ccc(C(=O)C(C)OC(=O)CN2C(=O)NC3(CCCC3)C2=O)cc1 (stereo not drawn) | 3.26 µM (active) | – |
| Cc1cccn2c(=O)c3cc(C(=O)NCC4CCCO4)c(=N)n(Cc4ccc(F)cc4)c3nc12 (stereo not drawn) | 8.2 µM (active) | – |
| CCN1CCN(C(=O)CSc2ccc(C)cc2)CC1 | inactive | – |
| O=C(Cc1ccc(Cl)cc1)NC(=S)Nc1ccccc1O | inactive | – |
| Cc1ccc(COc2ccc(/C=N/NC(=O)CN3CCCCC3)cc2)cc1 | inactive | – |
| COc1cc(OC)c2c(-c3cccc(-c4cccc(N)c4)c3)cc(=O)oc2c1 | 3.66 µM (active) | – |
| COc1ccc(CCNC(=O)c2ccc(NC(=O)CC3SC(N4CCCCC4)=NC3=O)cc2)cc1OC (stereo not drawn) | inactive | – |
| Cc1cc(-c2ccc(C)c(S(=O)(=O)NCCCN(Cc3ccccc3)C(C)C)c2)on1 | 18.4 µM (active) | – |
| Cc1ccc(OCC(=O)Nc2ccc(N3CCN(C(=O)c4ccco4)CC3)cc2)c(C)c1 | inactive | – |
| Cc1ccc(/C=N/NC(=S)Nc2cccc(S(=O)(=O)N(C)C)c2)o1 | 23.1 µM (active) | – |
| CC1CN(Cc2ccccc2)C(=S)NC1=O (stereo not drawn) | inactive | – |
| O=[N+]([O-])c1ccccc1S(=O)(=O)Nc1cccc2cccnc12 | 13 µM (active) | – |
| COc1ccc(-c2ccc3c(c2)[C@@H]2C[C@H](N(C)S(=O)(=O)c4ccccc4)[C@H]([C@H](C)O)C(=O)N2CC3)cc1 | inactive | – |
| O=C(NNc1nc(N2CCCC2)nc(N2CCCC2)n1)c1ccccc1 | inactive | – |
| Cc1ccc(S(=O)(=O)Nc2ccc(F)c(S(=O)(=O)N3CCOCC3)c2)cc1 | inactive | – |
| Cc1ccc(S(=O)(=O)Cc2cc(-c3ccc(Cl)cc3)no2)cc1 | inactive | – |
| O=C(Nc1ccc(C2CC2(Cl)Cl)cc1)c1cccc([N+](=O)[O-])c1 (stereo not drawn) | inactive | – |
| COc1cc(NC(=O)c2[nH]cnc2C(N)=O)cc(C(=O)Nc2cccc(C(F)(F)F)c2)c1 | inactive | – |
| O=C(NCCN1CCOCC1)c1ccc2c(c1)N(Cc1ccc(Cl)cc1)CCS2 | inactive | – |
| CCN(CC)c1ccc(NC(=O)c2ccc(Cl)nc2)cc1 | 16.4 µM (active) | – |
| COc1cc(C(=O)N2CCN(S(=O)(=O)c3ccc(C(C)C)cc3)CC2)ccc1OCC(=O)N1CCOCC1 | inactive | – |
| NS(=O)(=O)c1ccc(NC(=O)COC(=O)c2ccco2)cc1 | inactive | – |
| Cc1ccc(-n2c(=O)c(C#N)cc3c(=O)n4ccccc4nc32)cc1C | inactive | – |
| Cc1ccc(S(=O)(=O)N2CCCCC2)cc1NC(=O)CCNC(=O)c1ccccc1 | inactive | – |

| Structure (SMILES) | Potency | re-replication activation |
| --- | --- | --- |
| O=C(COC(=O)c1cccnc1Cl)Nc1ccc(S(=O)(=O)N2CCOCC2)cc1 | inactive | – |
| CCCCCOc1ccc(CSC2=NCCN2)cc1[N+](=O)[O-] | 5.8 µM (active) | – |
| O=C(CC1SC(N2CCOCC2)=NC1=O)Nc1ccccc1F (stereo not drawn) | inactive | – |
| Cn1cc(C(=O)c2ccc(Cl)cc2Cl)cc1C(=O)NN | inactive | – |
| Cc1ccc(S(=O)(=O)Nc2nc(C)cc(N/N=C/c3ccc(O)cc3)n2)cc1 | inactive | – |
| C=CC[C@@H](CC(=O)N[C@@H](CO)Cc1ccccc1)C(=O)NCCOC(=O)[C@@H](CC=C)CC(=O)OC(C)(C)C | inactive | – |
| CCN(CC)CCCNC(=O)c1cc2c(=O)[nH]c3ccc(C)cc3c2s1 | inactive | – |
| O=C(CNS(=O)(=O)c1ccc2c(c1)OCCCO2)N1CCN(c2ccc(F)cc2)CC1 | inactive | – |
| Cc1cccc2cc3c(N)c(C(=O)N4CCCc5ccccc54)sc3nc12 | 5.17 µM (active) | – |
| Cc1cc(C)n(-c2ccc(C(=O)O)cc2[N+](=O)[O-])n1 | inactive | – |
| CC(C(=O)NC1CCS(=O)(=O)C1)N1C(=O)/C(=C/c2ccc(Cl)cc2)SC1=S (stereo not drawn) | inactive | – |
| CC(C)Sc1nc(N)nc2c1ncn2C1OC(CO)C(O)C1O (stereo not drawn) | inactive | – |
| CN(C)C(=O)CCc1ccc2c3c([nH]c2c1)[C@]1(C)[C@@H](C(=O)N2CCCCC2)C[C@H](CC(=O)NCCC2=CCCCC2)C(=O)N1CC3 | inactive | – |
| O=C(O)C(=Cc1ccccc1[N+](=O)[O-])c1ccccc1 | inactive | – |
| FC(F)(F)c1ccc(-c2cccc3c2C2CC3CCN2Cc2ccccc2)cc1 (stereo not drawn) | inactive | – |
| COc1cc2cc(C(=O)N/N=C/c3cccc(OC)c3OC)[nH]c2cc1OC | inactive | – |
| CC(C)(C)n1cnnc1Sc1ccc([N+](=O)[O-])cn1 | 18.4 µM (active) | – |
| Cn1c(N)c(C(=O)COC(=O)c2ccc3ccccc3c2)c(=O)n(C)c1=O | inactive | – |
| O=C(c1ccc(Cl)c(S(=O)(=O)N2CCCCCC2)c1)N1CCN(c2ccc(O)cc2)CC1 | inactive | – |
| O=[N+]([O-])c1cccc2ncccc12 | inactive | – |
| S=c1[nH]c(-c2cccs2)cn1-c1ccccc1 | inactive | – |
| O=[N+]([O-])c1ccccc1/C=C/CN1CCC(O)CC1 | inactive | – |
| CCOC(=O)c1sc(NC(=O)COc2ncnc3ccccc23)c(C(=O)OCC)c1C | inactive | – |
| Cc1nc2ccccc2nc1N/N=C/c1ccc(O)cc1O | 1.64 µM (active) | – |
| CCCCNS(=O)(=O)CCNCc1ccccc1OC | inactive | – |

| Structure (SMILES) | Potency | re-replication activation |
| --- | --- | --- |
| C[C@@H](NC(=O)OC(C)(C)C)c1nnc(S(=O)(=O)Cc2ccccc2)o1 | 13 µM (active) | – |
| CCCOc1ccccc1C1CC(=O)Nc2cc3c(cc21)OCO3 (stereo not drawn) | 3.66 µM (active) | – |
| CC(C)(C)OC(=O)NNc1c2ccccc2nc2ccccc12 | inactive | – |
| Cc1ccnc(NC(=O)c2ccoc2C)c1 | inactive | – |
| COCCN(C(=O)C(C)N1C(=O)c2ccccc2C1=O)c1c(N)n(CC(C)C)c(=O)[nH]c1=O (stereo not drawn) | inactive | – |
| c1ccc2cc3c(NCCN4CCOCC4)ccnc3cc2c1 | 10.3 µM (active) | – |
| Cc1cc(NC(=O)CSCC(=O)NC(C)c2ccccc2)no1 (stereo not drawn) | inactive | – |
| Cc1nnc(N/N=C/C2CC=CCC2)[nH]c1=O (stereo not drawn) | inactive | – |
| COc1ccc(C)cc1NC(=O)CSc1cccc[n+]1[O-] | inactive | – |
| COc1ccc([N+](=O)[O-])cc1NC(=O)COC(=O)/C=C/c1ccco1 | inactive | – |
| C=CCn1c(SCC(=O)c2c(N)n(C)c(=O)n(C)c2=O)nc2sc(CC)cc2c1=O | inactive | – |
| CN(C(=O)c1cccc(NC(=O)Cc2ccc(NC(=O)C3CCN(C(=O)C4CCCCC4)CC3)cc2)c1)C1CCC1 | – | 10.8% [at 9.22 µM] |
| O=C(CN1CCN(c2ccccc2O)CC1)NC(=O)NCc1ccccc1 | inactive | – |
| O=C(OCC(=O)N1CCN(C(=O)c2ccco2)CC1)c1c(Cl)cccc1Cl | inactive | – |
| CCOC(=O)N1CCN(S(=O)(=O)c2ccc(OC)cc2)CC1 | inactive | – |
| Cc1cccc(N(CC(=O)N=Nc2c(O)[nH]c3ccccc23)S(C)(=O)=O)c1C | inactive | – |
| Cc1cc(NC(=O)CSc2nnc(-c3ccco3)n2N)no1 | inactive | – |
| O=C1COc2ccc(C(=O)COC(=O)CCOc3ccccc3)cc2N1 | inactive | – |
| COc1ccc(NC(=O)CSc2nc3ccccc3c(=O)n2C)cc1 | inactive | – |
| NS(=O)(=O)c1ccc(NC(=O)COC(=O)c2cc3ccccc3oc2=O)cc1 | inactive | – |
| C[C@@H]1CN([C@H](C)CO)C(=O)c2cc(NC(=O)NC3CCCCC3)ccc2O[C@H]1CN(C)S(C)(=O)=O | inactive | – |
| CCCN(CCC)S(=O)(=O)c1cc2c(cc1Br)CCN2C(=O)CC | inactive | – |
| CC(=O)Nc1ccc(Nc2cc(C)nc(Nc3ccc(NC(C)=O)cc3)n2)cc1 | inactive | – |
| Fc1ccccc1CCNc1nnnn1-c1ccccc1 | inactive | – |
| Oc1ccc(-c2nc3ccccc3nc2-c2ccc(O)cc2O)c(O)c1 | inactive | – |

| Structure (SMILES) | Potency | re-replication activation |
| --- | --- | --- |
| Cc1ccccc1NC(=O)c1cc(S(=O)(=O)Nc2cccc(C(=O)O)c2)ccc1Cl | inactive | – |
| O=c1[nH]c2c(c(=O)n1-c1ccccc1)CCO2 | inactive | – |
| O=C(NCCc1ccccc1)c1cccc(NC(=O)c2ccccc2)c1 | inactive | – |
| COC(=O)Cc1c(-c2[nH]c3ccccc3c2CC(=O)OC)[nH]c2ccccc12 | inactive | – |
| COc1cc(OC)cc(-c2c(C#Cc3ccsc3)c3cc(-c4ccc(SC)cc4)ccc3n2C)c1 | inactive | – |
| Cc1c(NC(=O)c2cccnc2)c(=O)n(-c2ccccc2)n1C | inactive | – |
| CN(C)CCNC(=O)c1[nH]nc2c1CCc1ccccc1-2 | inactive | – |
| COC(=O)c1ccc(CSc2nc3ccccc3c(=O)n2-c2cccc(OC)c2)o1 | inactive | – |
| COc1ccc(OC)c2[nH]c(=O)c(CCNC(=O)C(=O)c3c[nH]c4ccccc34)cc12 | 20.6 µM (active) | – |
| COc1ccc2c(C(=O)c3ccc(C)cc3)n(CCC(N)=O)[n+]([O-])c2c1 | inactive | – |
| C/C(CC(=O)NCc1ccc(Cl)cc1)=N\NC(=O)COc1ccc(C)cc1Br | 14.6 µM (active) | – |
| Cc1ccc(C(=O)NNC(=O)c2ccc3c(c2)OCCO3)cc1 | inactive | – |
| O=C1CC(c2ccccc2)C(=O)N2C(=O)CC(c3ccccc3)C(=O)N12 (stereo not drawn) | inactive | – |
| Cc1ccc(S(=O)(=O)N2CCN(C(=O)CN3C(=O)NC(C)(c4ccc(Cl)cc4)C3=O)CC2)c(C)c1 (stereo not drawn) | inactive | – |
| Cc1cnc(NC(=O)CSc2nnc(-c3ccc(Cl)cc3Cl)n2N)s1 | inactive | – |
| N#Cc1c(C(F)(F)F)cc(-c2cccs2)nc1N1CCCCC1 | inactive | – |
| CC(NC(=O)c1ccccc1F)c1cccc2ccccc12 (stereo not drawn) | inactive | – |
| CC(=O)Nc1ccc(Nc2c3ccccc3nc3ccccc23)cc1 | 18.4 µM (active) | – |
| O=C(COC(=O)c1ccc(O)cc1O)c1ccc2c(c1)OCCO2 | inactive | – |
| COc1ccc(NS(=O)(=O)c2ccc(C(=O)Nc3c(C)n(C)n(-c4ccccc4)c3=O)cc2)cc1 | 6.51 µM (active) | – |
| Cc1cc(C(=O)N/N=C/c2ccc(N3CCOCC3)cc2)c(C)o1 | inactive | – |
| COc1ccc(CNC(=O)C2CC(c3ccc(C(F)(F)F)cc3)=NO2)cc1 (stereo not drawn) | inactive | – |
| Cc1ccccc1N1CCN(C(=O)c2cccnc2)CC1 | inactive | – |
